These results are taken from paper PMC11006913.

Changes are numbered by the printed parent chain.

Assay in all cases: PBM; 200 nM protein, PBS
Holding throughout (details): dsDNA, one strand shown

For assay [1], the target named is T1, PAX4 (Homo sapiens, UniProt O43316 9-242, R200K).
T1 sequence: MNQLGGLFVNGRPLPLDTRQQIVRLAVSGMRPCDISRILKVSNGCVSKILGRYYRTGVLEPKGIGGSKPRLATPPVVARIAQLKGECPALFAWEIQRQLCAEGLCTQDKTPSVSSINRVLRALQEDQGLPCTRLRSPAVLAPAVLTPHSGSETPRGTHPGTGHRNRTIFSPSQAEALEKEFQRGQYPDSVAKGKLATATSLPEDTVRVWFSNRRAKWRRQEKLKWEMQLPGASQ

Assay [2] has as its target T2, PAX4 (Homo sapiens, UniProt O43316 9-242).
T2 sequence: T1 sequence with K192R

Assay [3] deals with T3, PAX4 (Homo sapiens, UniProt O43316 9-242, R200Q).
T3 sequence: T1 sequence with K192Q

The target in assay [4] is T4, PAX4 (Homo sapiens, UniProt O43316 9-242, F177V).
T4 sequence: T1 sequence with F169V, K192R

Assay [5] deals with T5, PAX4 (Homo sapiens, UniProt O43316 9-242, F177Y).
T5 sequence: T1 sequence with F169Y, K192R

Assay [6] has as its target T6, PAX4 (Homo sapiens, UniProt O43316 9-242, R227W).
T6 sequence: T1 sequence with K192R, R219W

Assay [7] has as its target PROP1 (Homo sapiens, UniProt O75360 56-141).
The target of assay [8] is PROP1 (Homo sapiens, UniProt O75360 56-141, R99H).
The target in assay [9] is PROP1 (Homo sapiens, UniProt O75360 56-141, F88S).
In assay [10] the target is VAX1 (Homo sapiens, UniProt Q5SQQ9 86-172).
Assay [11] concerns the target VAX1 (Homo sapiens, UniProt Q5SQQ9 86-172, T142I).
Assay [12] has as its target VAX1 (Homo sapiens, UniProt Q5SQQ9 86-172, K157R).

Sequence of PROP1 (Homo sapiens, UniProt O75360 56-141, F88S) (O75360 56-141 F88S): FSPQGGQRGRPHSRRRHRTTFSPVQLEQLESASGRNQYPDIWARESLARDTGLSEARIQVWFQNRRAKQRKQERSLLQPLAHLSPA
Sequence of PROP1 (Homo sapiens, UniProt O75360 56-141, R99H) (O75360 56-141 R99H): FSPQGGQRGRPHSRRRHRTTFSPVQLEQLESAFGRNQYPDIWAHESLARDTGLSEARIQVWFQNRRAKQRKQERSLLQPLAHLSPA
Sequence of PROP1 (Homo sapiens, UniProt O75360 56-141) (O75360 56-141): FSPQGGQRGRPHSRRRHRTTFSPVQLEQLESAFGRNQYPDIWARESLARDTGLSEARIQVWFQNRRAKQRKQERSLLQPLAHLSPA
Sequence of VAX1 (Homo sapiens, UniProt Q5SQQ9 86-172, T142I) (Q5SQQ9 86-172 T142I): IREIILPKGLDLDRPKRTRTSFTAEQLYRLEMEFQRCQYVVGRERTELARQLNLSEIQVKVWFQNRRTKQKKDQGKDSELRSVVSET
Sequence of VAX1 (Homo sapiens, UniProt Q5SQQ9 86-172) (Q5SQQ9 86-172): as the sequence (Q5SQQ9 86-172 T142I) above, with I57T counted along it
Sequence of VAX1 (Homo sapiens, UniProt Q5SQQ9 86-172, K157R) (Q5SQQ9 86-172 K157R): as the sequence (Q5SQQ9 86-172 T142I) above, with I57T, K72R counted along it

In the case of GCCGCGCC, the binding signal with PAX4 [1] was 9.1 upbm affinity estimate (log intensity, higher = more binding, comparable within an allelic series); with PAX4 [2] it was 9.1 upbm affinity estimate (log intensity, higher = more binding, comparable within an allelic series); in the assay with PAX4 [3], 9.18 upbm affinity estimate (log intensity, higher = more binding, comparable within an allelic series); with PAX4 [4], 9.12 upbm affinity estimate (log intensity, higher = more binding, comparable within an allelic series); with PAX4 [5] it was 9.11 upbm affinity estimate (log intensity, higher = more binding, comparable within an allelic series); with PAX4 [6] it was 9.16 upbm affinity estimate (log intensity, higher = more binding, comparable within an allelic series).

Regarding AAGGGGGC, the binding signal was 9.31 upbm affinity estimate (log intensity, higher = more binding, comparable within an allelic series) with PAX4 [1]; 9.38 upbm affinity estimate (log intensity, higher = more binding, comparable within an allelic series) in the assay with PAX4 [2]; 9.38 upbm affinity estimate (log intensity, higher = more binding, comparable within an allelic series) with PAX4 [3]; 9.25 upbm affinity estimate (log intensity, higher = more binding, comparable within an allelic series) in the assay with PAX4 [4]; 9.22 upbm affinity estimate (log intensity, higher = more binding, comparable within an allelic series) in the assay with PAX4 [5]; 6.71 upbm affinity estimate (log intensity, higher = more binding, comparable within an allelic series) in the assay with PROP1 [7]. Also, the binding signal with PROP1 [8] is 6.71 upbm affinity estimate (log intensity, higher = more binding, comparable within an allelic series); with PROP1 [9] it was 6.36 upbm affinity estimate (log intensity, higher = more binding, comparable within an allelic series); with PAX4 [6], 9.29 upbm affinity estimate (log intensity, higher = more binding, comparable within an allelic series).

Consider AAGCGCTT, for which the binding signal with PAX4 [1] is 9.65 upbm affinity estimate (log intensity, higher = more binding, comparable within an allelic series); in the assay with PAX4 [2], 9.81 upbm affinity estimate (log intensity, higher = more binding, comparable within an allelic series); in the assay with PAX4 [3], 9.56 upbm affinity estimate (log intensity, higher = more binding, comparable within an allelic series); in the assay with PAX4 [4] it was 9.61 upbm affinity estimate (log intensity, higher = more binding, comparable within an allelic series); in the assay with PAX4 [5] it was 9.5 upbm affinity estimate (log intensity, higher = more binding, comparable within an allelic series); in the assay with PAX4 [6], 9.68 upbm affinity estimate (log intensity, higher = more binding, comparable within an allelic series).

With GGAAGCCC, the binding signal with PAX4 [1] is 9.27 upbm affinity estimate (log intensity, higher = more binding, comparable within an allelic series); with PAX4 [2] it was 9.25 upbm affinity estimate (log intensity, higher = more binding, comparable within an allelic series); in the assay with PAX4 [3], 9.38 upbm affinity estimate (log intensity, higher = more binding, comparable within an allelic series); with PAX4 [4], 9.32 upbm affinity estimate (log intensity, higher = more binding, comparable within an allelic series); in the assay with PAX4 [5], 9.3 upbm affinity estimate (log intensity, higher = more binding, comparable within an allelic series); with PAX4 [6] it was 9.35 upbm affinity estimate (log intensity, higher = more binding, comparable within an allelic series).

Turning to ACCGAGCC, the binding signal was 9.37 upbm affinity estimate (log intensity, higher = more binding, comparable within an allelic series) with PAX4 [1]; 9.52 upbm affinity estimate (log intensity, higher = more binding, comparable within an allelic series) with PAX4 [2]; 9.41 upbm affinity estimate (log intensity, higher = more binding, comparable within an allelic series) in the assay with PAX4 [3]; 9.22 upbm affinity estimate (log intensity, higher = more binding, comparable within an allelic series) with PAX4 [4]; 9.25 upbm affinity estimate (log intensity, higher = more binding, comparable within an allelic series) with PAX4 [5]; 6.86 upbm affinity estimate (log intensity, higher = more binding, comparable within an allelic series) with PROP1 [7]. In addition, the binding signal with PROP1 [8] is 6.94 upbm affinity estimate (log intensity, higher = more binding, comparable within an allelic series); with PROP1 [9], 6.77 upbm affinity estimate (log intensity, higher = more binding, comparable within an allelic series); with PAX4 [6], 9.41 upbm affinity estimate (log intensity, higher = more binding, comparable within an allelic series).

Turning to ATACATAT, the binding signal was 10.7 upbm affinity estimate (log intensity, higher = more binding, comparable within an allelic series) with PAX4 [1]; 10.7 upbm affinity estimate (log intensity, higher = more binding, comparable within an allelic series) with PAX4 [2]; 10.8 upbm affinity estimate (log intensity, higher = more binding, comparable within an allelic series) with PAX4 [3]; 10.6 upbm affinity estimate (log intensity, higher = more binding, comparable within an allelic series) with PAX4 [4]; 10.6 upbm affinity estimate (log intensity, higher = more binding, comparable within an allelic series) in the assay with PAX4 [5]; 10.6 upbm affinity estimate (log intensity, higher = more binding, comparable within an allelic series) with PAX4 [6].

Turning to GCCAGAGC, the binding signal with PAX4 [1] was 9.17 upbm affinity estimate (log intensity, higher = more binding, comparable within an allelic series); with PAX4 [2], 9.13 upbm affinity estimate (log intensity, higher = more binding, comparable within an allelic series); with PAX4 [3], 9.26 upbm affinity estimate (log intensity, higher = more binding, comparable within an allelic series); with PAX4 [4] it was 9.3 upbm affinity estimate (log intensity, higher = more binding, comparable within an allelic series); with PAX4 [5] it was 9.28 upbm affinity estimate (log intensity, higher = more binding, comparable within an allelic series); with PAX4 [6] it was 9.34 upbm affinity estimate (log intensity, higher = more binding, comparable within an allelic series).

In the case of AGGTTGCC, the binding signal with PAX4 [1] is 9.39 upbm affinity estimate (log intensity, higher = more binding, comparable within an allelic series); in the assay with PAX4 [2], 9.33 upbm affinity estimate (log intensity, higher = more binding, comparable within an allelic series); with PAX4 [3], 9.49 upbm affinity estimate (log intensity, higher = more binding, comparable within an allelic series); with PAX4 [4] it was 9.35 upbm affinity estimate (log intensity, higher = more binding, comparable within an allelic series); with PAX4 [5], 9.33 upbm affinity estimate (log intensity, higher = more binding, comparable within an allelic series); in the assay with PAX4 [6], 9.35 upbm affinity estimate (log intensity, higher = more binding, comparable within an allelic series).

As to CTAATTCA, the binding signal was 11.7 upbm affinity estimate (log intensity, higher = more binding, comparable within an allelic series) in the assay with PAX4 [1]; 12.2 upbm affinity estimate (log intensity, higher = more binding, comparable within an allelic series) with PAX4 [2]; 11.6 upbm affinity estimate (log intensity, higher = more binding, comparable within an allelic series) with PAX4 [3]; 10.5 upbm affinity estimate (log intensity, higher = more binding, comparable within an allelic series) with PAX4 [4]; 11 upbm affinity estimate (log intensity, higher = more binding, comparable within an allelic series) with PAX4 [5]; 11 upbm affinity estimate (log intensity, higher = more binding, comparable within an allelic series) in the assay with PAX4 [6].

For the sequence CCCGCGCG, the binding signal in the assay with PAX4 [1] is 9.26 upbm affinity estimate (log intensity, higher = more binding, comparable within an allelic series); with PAX4 [2], 9.11 upbm affinity estimate (log intensity, higher = more binding, comparable within an allelic series); with PAX4 [3], 9.18 upbm affinity estimate (log intensity, higher = more binding, comparable within an allelic series); in the assay with PAX4 [4], 9.01 upbm affinity estimate (log intensity, higher = more binding, comparable within an allelic series); in the assay with PAX4 [5] it was 9.06 upbm affinity estimate (log intensity, higher = more binding, comparable within an allelic series); with PAX4 [6] it was 9.19 upbm affinity estimate (log intensity, higher = more binding, comparable within an allelic series).

Consider AGACAGCT, for which the binding signal with PAX4 [1] was 9.26 upbm affinity estimate (log intensity, higher = more binding, comparable within an allelic series); with PAX4 [2], 9.25 upbm affinity estimate (log intensity, higher = more binding, comparable within an allelic series); with PAX4 [3] it was 9.61 upbm affinity estimate (log intensity, higher = more binding, comparable within an allelic series); with PAX4 [4], 9.5 upbm affinity estimate (log intensity, higher = more binding, comparable within an allelic series); with PAX4 [5] it was 9.46 upbm affinity estimate (log intensity, higher = more binding, comparable within an allelic series); with PAX4 [6], 9.5 upbm affinity estimate (log intensity, higher = more binding, comparable within an allelic series).

On to CGAATTAG, for which the binding signal was 11.9 upbm affinity estimate (log intensity, higher = more binding, comparable within an allelic series) in the assay with PAX4 [1]; 12.5 upbm affinity estimate (log intensity, higher = more binding, comparable within an allelic series) in the assay with PAX4 [2]; 12 upbm affinity estimate (log intensity, higher = more binding, comparable within an allelic series) with PAX4 [3]; 10.3 upbm affinity estimate (log intensity, higher = more binding, comparable within an allelic series) with PAX4 [4]; 11.1 upbm affinity estimate (log intensity, higher = more binding, comparable within an allelic series) in the assay with PAX4 [5]; 10.9 upbm affinity estimate (log intensity, higher = more binding, comparable within an allelic series) in the assay with PAX4 [6].

With CAGGCAGG, the binding signal in the assay with PAX4 [1] was 9.45 upbm affinity estimate (log intensity, higher = more binding, comparable within an allelic series); in the assay with PAX4 [2], 8.98 upbm affinity estimate (log intensity, higher = more binding, comparable within an allelic series); with PAX4 [3], 9.63 upbm affinity estimate (log intensity, higher = more binding, comparable within an allelic series); with PAX4 [4] it was 9.47 upbm affinity estimate (log intensity, higher = more binding, comparable within an allelic series); with PAX4 [5], 9.56 upbm affinity estimate (log intensity, higher = more binding, comparable within an allelic series); with VAX1 [10] it was 7.2 upbm affinity estimate (log intensity, higher = more binding, comparable within an allelic series). Moreover, the binding signal was 7.22 upbm affinity estimate (log intensity, higher = more binding, comparable within an allelic series) with VAX1 [11]; 9.49 upbm affinity estimate (log intensity, higher = more binding, comparable within an allelic series) with PAX4 [6]; 7 upbm affinity estimate (log intensity, higher = more binding, comparable within an allelic series) with VAX1 [12].

As to CCTTCCCC, the binding signal with PAX4 [1] was 9.18 upbm affinity estimate (log intensity, higher = more binding, comparable within an allelic series); in the assay with PAX4 [2], 9.26 upbm affinity estimate (log intensity, higher = more binding, comparable within an allelic series); with PAX4 [3], 9.24 upbm affinity estimate (log intensity, higher = more binding, comparable within an allelic series); with PAX4 [4] it was 9.11 upbm affinity estimate (log intensity, higher = more binding, comparable within an allelic series); in the assay with PAX4 [5] it was 9.14 upbm affinity estimate (log intensity, higher = more binding, comparable within an allelic series); with PAX4 [6] it was 9.24 upbm affinity estimate (log intensity, higher = more binding, comparable within an allelic series).

Regarding GTGAATTA, the binding signal in the assay with PAX4 [1] is 11.6 upbm affinity estimate (log intensity, higher = more binding, comparable within an allelic series); with PAX4 [2] it was 12.2 upbm affinity estimate (log intensity, higher = more binding, comparable within an allelic series); in the assay with PAX4 [3], 11.5 upbm affinity estimate (log intensity, higher = more binding, comparable within an allelic series); with PAX4 [4], 10.5 upbm affinity estimate (log intensity, higher = more binding, comparable within an allelic series); with PAX4 [5], 11 upbm affinity estimate (log intensity, higher = more binding, comparable within an allelic series); in the assay with PAX4 [6], 10.9 upbm affinity estimate (log intensity, higher = more binding, comparable within an allelic series).

Take CGCGCGCC: the binding signal with PAX4 [1] is 9.3 upbm affinity estimate (log intensity, higher = more binding, comparable within an allelic series); with PAX4 [2], 9.28 upbm affinity estimate (log intensity, higher = more binding, comparable within an allelic series); with PAX4 [3], 9.36 upbm affinity estimate (log intensity, higher = more binding, comparable within an allelic series); with PAX4 [4], 9.21 upbm affinity estimate (log intensity, higher = more binding, comparable within an allelic series); in the assay with PAX4 [5], 9.31 upbm affinity estimate (log intensity, higher = more binding, comparable within an allelic series); with PAX4 [6] it was 9.28 upbm affinity estimate (log intensity, higher = more binding, comparable within an allelic series).
